From ChEMBL document CHEMBL1157539, “Thousands of chemical starting points for antimalarial lead identification” (Nature, 2010)

System: Plasmodium falciparum
Test: GSK_TCMDC: Inhibition of Plasmodium falciparum 3D7 in whole red blood cells, using parasite LDH activity as an index of growth. Test compounds present at 2uM
Type: functional

SMILES | Inhibition [%]
O=C(NC(CCCN1CCC2(CC1)OCc1ccccc12)c1ccc(Cl)c(Cl)c1)c1cc(C(F)(F)F)cc(C(F)(F)F)c1 (configuration not stated) | 100
Nc1cc(/C=C/c2ccc([N+](=O)[O-])o2)nc2ccccc12 | 93
CN(Cc1ccccc1)C1CCCN(c2cc(NC(=O)c3cccs3)ccn2)C1.O=C(O)C(F)(F)F (configuration not stated) | 88
CCCc1cc(NCC)nc(Nc2ccc(C)cc2)n1 | 95
Clc1cc(Nc2ncnc3cc(C#C[C@H]4CCCN4)sc23)cc2nc(Cc3ccccc3)[nH]c12.O=C(O)C(F)(F)F | 91
CCOc1cc(C(=O)NCC2CCN(CC3CCCCC3)CC2)ccc1-c1nc2cc(Cl)ccc2[nH]1 | 98
Cc1cc(-c2ccc(CNCc3ccsc3)cc2)ccc1S(=O)(=O)NCCN1CCCC1.O=C(O)C(F)(F)F | 99
O=C(NC1CCCCN(Cc2ccccc2O)C1)c1cccc(C(F)(F)F)c1.O=C(O)C(F)(F)F (configuration not stated) | 93
COc1nc(NCC(C)C)nc(Oc2ccc(=O)n(Cc3ccccc3)n2)n1 | 97
Fc1ccc2c(NN=Cc3ccccc3F)ccnc2c1 | 100
O=C(Nc1ccc(-c2cccc(-c3nc4ccccc4[nH]3)c2)cc1)Nc1ccsc1 | 100
O=C(/C=C/c1ccc(Cl)c(Cl)c1)NCCCCCN1CCCN(C(=O)Nc2ccc(F)c(F)c2)CC1 | 100
O=C(Cc1cccc2ccccc12)N1CCc2cc3nccc(N4CCN5CCC[C@H]5C4)c3cc21 | 100
CCOc1ccc(-c2nonc2NC(=O)c2ccccc2F)cc1OCC | 90
Cn1ccnc1CNC(=O)c1ccc(-c2ccc(-c3nc4cc(C(F)(F)F)ccc4[nH]3)s2)cc1 | 100
COc1ccc2cc(C(=O)NC3CCC(CCN4CCc5cc(C#N)ccc5C4)CC3)[nH]c2c1.Cl (configuration not stated) | 88
O=C(Nc1ccncc1)c1cn(-c2ccccc2)nc1-c1cccs1 | 98
CCCCCCCc1[nH]c2ccccc2c(=O)c1C | 97
OC(CNc1ccnc(Nc2ccccc2)n1)c1ccc(C(F)(F)F)cc1 (configuration not stated) | 100
COc1ccc(N2CCN(CCc3ccc(NC(=O)c4ccc([N+](=O)[O-])cc4)cc3)CC2)c(OC)c1 | 83
Cc1ccc(F)cc1S(=O)(=O)N1CCCCC(c2ccc(C(F)(F)F)cc2)=N1 | 82
CC(C)OC(=O)c1cccnc1SCC(=O)Nc1ccc(C(F)(F)F)cc1Cl | 97
CCCCCCN1CCC(NCc2ccc(C(F)(F)F)cc2)CC1.O=C(O)C(F)(F)F | 100
CCOc1cc(CC)ccc1C1CCN(CCN2CCC(NC(=O)c3ccc(-c4ccc(C(C)=O)cc4)cc3)CC2)CC1 | 100
CC(C)C[C@H](Nc1ccc(C#N)c2ccccc12)C(=O)NC(C)(C)C12CC3CC(CC(C3)C1)C2.O=C(O)C(F)(F)F | 96
Nc1nc(N)c2c(ccc3ccccc32)n1 | 98
CC1(C)CCCN(Cc2c(O)ccc3c(O)c(-c4nc5ccccc5s4)c(=N)oc23)C1 | 100

System: Plasmodium falciparum
Test: GSK_TCMDC: Inhibition of Plasmodium falciparum Dd2 in whole red blood cells, using parasite LDH activity as an index of growth. Test compounds present at 2uM
Type: functional

SMILES | Inhibition [%]
O=C(O)C(F)(F)F.c1ccc(CN2CCC(NCc3ccccc3-c3ccc(CNCc4ccc5c(c4)OCO5)cc3)CC2)cc1 | 49
COc1ccc(CCCc2nc(N)nc(N)c2-c2ccc(Cl)cc2)cc1 | 0
Cc1ccc(Cc2c[nH]c(NCCSCc3ccc(CN(C)C)s3)nc2=O)cn1 | 0
CCCCOc1cc2c(cc1OCC)C(C=Cc1ccc(Cl)cc1Cl)=NCC2.Cl | 95
Cl.NC(=O)c1cccc(Nc2nccc(Nc3ccc(Oc4cccc5ccccc45)cc3)n2)c1 | 22
O=C(Cc1cccc(Cl)c1)Nc1cccc(-c2c[nH]c3nc(Nc4cccc(O)c4)ncc23)c1.O=C(O)C(F)(F)F | 74
COc1ccc(-c2ccc(CNCc3ccccc3)cc2)cc1S(=O)(=O)NCCN1CCCC1.O=C(O)C(F)(F)F | 76
CC(CN1CCN(C)CC1)C(=O)Nc1cccc(-c2ccc(-c3nc4ccccc4[nH]3)cc2)c1 (configuration not stated) | 38
CC(=O)Nc1nc(C(=O)Nc2cccc(-c3ccc(-c4nc5cccc(C)c5[nH]4)cc3)c2)cs1 | 61
CCCC(C)Nc1nc(C)cc(N[C@@H](Cc2ccccc2)C(=O)NCCOc2ccccc2)n1.O=C(O)C(F)(F)F (some centres not stated) | 68
Cc1cc(Cl)c(S(=O)(=O)N(C)c2ccccc2)cc1OCC(=O)NC1CCCCC1 | 94
O=C(C1CC1c1ccccc1)N(Cc1ccc(-c2ccc(CNCCc3ccccc3)cc2)cc1)C1CCNCC1.O=C(O)C(F)(F)F (configuration not stated) | 39
Brc1cc2c(cc1C=NNc1nc(=Nc3ccccc3)[nH]c(=Nc3ccccc3)[nH]1)OCO2 | 32
O=C(NC(CCCN1CCC2(CC1)OCc1ccccc12)c1ccc(Cl)c(Cl)c1)c1cc(C(F)(F)F)cc(C(F)(F)F)c1 (configuration not stated) | 99
Nc1cc(/C=C/c2ccc([N+](=O)[O-])o2)nc2ccccc12 | 81
CN(Cc1ccccc1)C1CCCN(c2cc(NC(=O)c3cccs3)ccn2)C1.O=C(O)C(F)(F)F (configuration not stated) | 90
CCCc1cc(NCC)nc(Nc2ccc(C)cc2)n1 | 16
Clc1cc(Nc2ncnc3cc(C#C[C@H]4CCCN4)sc23)cc2nc(Cc3ccccc3)[nH]c12.O=C(O)C(F)(F)F | 57
CCOc1cc(C(=O)NCC2CCN(CC3CCCCC3)CC2)ccc1-c1nc2cc(Cl)ccc2[nH]1 | 59
Cc1cc(-c2ccc(CNCc3ccsc3)cc2)ccc1S(=O)(=O)NCCN1CCCC1.O=C(O)C(F)(F)F | 49

SMILES | Inhibition [%]
O=C(NC1CCCCN(Cc2ccccc2O)C1)c1cccc(C(F)(F)F)c1.O=C(O)C(F)(F)F (configuration not stated) | 64
COc1nc(NCC(C)C)nc(Oc2ccc(=O)n(Cc3ccccc3)n2)n1 | 93
Fc1ccc2c(NN=Cc3ccccc3F)ccnc2c1 | 99
O=C(Nc1ccc(-c2cccc(-c3nc4ccccc4[nH]3)c2)cc1)Nc1ccsc1 | 90
O=C(/C=C/c1ccc(Cl)c(Cl)c1)NCCCCCN1CCCN(C(=O)Nc2ccc(F)c(F)c2)CC1 | 0
O=C(Cc1cccc2ccccc12)N1CCc2cc3nccc(N4CCN5CCC[C@H]5C4)c3cc21 | 99
CCOc1ccc(-c2nonc2NC(=O)c2ccccc2F)cc1OCC | 100
Cn1ccnc1CNC(=O)c1ccc(-c2ccc(-c3nc4cc(C(F)(F)F)ccc4[nH]3)s2)cc1 | 43
COc1ccc2cc(C(=O)NC3CCC(CCN4CCc5cc(C#N)ccc5C4)CC3)[nH]c2c1.Cl (configuration not stated) | 0
O=C(Nc1ccncc1)c1cn(-c2ccccc2)nc1-c1cccs1 | 10
CCCCCCCc1[nH]c2ccccc2c(=O)c1C | 96
OC(CNc1ccnc(Nc2ccccc2)n1)c1ccc(C(F)(F)F)cc1 (configuration not stated) | 39
COc1ccc(N2CCN(CCc3ccc(NC(=O)c4ccc([N+](=O)[O-])cc4)cc3)CC2)c(OC)c1 | 0
Cc1ccc(F)cc1S(=O)(=O)N1CCCCC(c2ccc(C(F)(F)F)cc2)=N1 | 75
CC(C)OC(=O)c1cccnc1SCC(=O)Nc1ccc(C(F)(F)F)cc1Cl | 88
CCCCCCN1CCC(NCc2ccc(C(F)(F)F)cc2)CC1.O=C(O)C(F)(F)F | 47
CCOc1cc(CC)ccc1C1CCN(CCN2CCC(NC(=O)c3ccc(-c4ccc(C(C)=O)cc4)cc3)CC2)CC1 | 8
CC(C)C[C@H](Nc1ccc(C#N)c2ccccc12)C(=O)NC(C)(C)C12CC3CC(CC(C3)C1)C2.O=C(O)C(F)(F)F | 30
Nc1nc(N)c2c(ccc3ccccc32)n1 | 20
CC1(C)CCCN(Cc2c(O)ccc3c(O)c(-c4nc5ccccc5s4)c(=N)oc23)C1 | 100
